Bioassay records deposited in PubChem by National Center for Advancing Translational Sciences (NCATS).
TDP1 cell noCPT: qHTS for Inhibitors of human tyrosyl-DNA phosphodiesterase 1 (TDP1): qHTS in cells in absence of CPT. DT40 Tdp1-/- hTDP1 cells, no CPT, ATP luminescence, 48 h. hit rate 15% among 420,000. Potency, µM (titrated, usually from 46.2 µM), without a hit: at the top dose activity change, negative = growth inhibition, usual class: inhibitors. AID 686978, 2013; note: potency is the fitted concentration of half-maximal effect; nearly all actives have a fitted effect of over 55% in size
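DT40 Tdp1-/-;hTDP1 cells, no CPT (DMSO vehicle only), 400 cells/well; compounds pin-transferred; ≥48 hr, 37 °C; CellTiter-Glo 30 min RT dark, luminescence read.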
HT1080-NT tox: kills 2HG-producing HT-1080-NT fibrosarcoma cells | HT-1080-NT fibrosarcoma viability, CellTiter-Glo ATP luminescence, 48 h | Potency, µM (titrated, usually from 46.1 µM), for inactives: at the highest dose activity, negative = less viability, actives largely listed as cytotoxic | hit rate 1.6% among 360,000;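 note: NT is the 2HG producing partner of a matched IDH1 knockdown line; potency is the fitted concentration of half-maximal effect; 0% = DMSO-treated cells and -100% = media-only wells without cells; nearly all actives have a fitted effect of over 55% in size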
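Fibrosarcoma NT cells, 750 per well in 5% FBS RPMI, were exposed to compound for 48 hours. Viability: CellTiter-Glo luminescence.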
HT1080 IDH1KD tx: toxicity to HT-1080 IDH1 knockdown cells (counter line); hit rate 2% among 360,000; HT-1080 IDH1 knockdown viability, ATP luminescence, 48 h; AID 686971; Potency, µM (titrated, usually from 46.1 µM), inactives show top-dose activity, negative = toxicity, actives largely listed as cytotoxic;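 note: potency is the fitted concentration of half-maximal effect; 0% = DMSO wells and -100% = cell-free medium wells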
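Using the IDH1-knockdown HT-1080 line run in the same batch and compound series as the NT line, viability after 48 h at 37 °C was determined by CellTiter-Glo luminescence and expressed as % activity.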
TDP1 cell CPT: DT40-hTDP1 cell growth loss with CPT | AID 686979 | chicken DT40 Tdp1-/-;hTDP1 cells + 20 nM CPT, ATP luminescence, 48 h | Potency, µM (top dose mostly 46.2 µM), for inactives: at the top dose activity change, negative = growth inhibition, most hits filed as inhibitors | hit rate 12% among 420,000; note: potency is the fitted concentration of half-maximal effect; nearly all actives have a fitted effect of over 55% in size
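Chicken DT40 Tdp1-/- cells stably complemented with human TDP1 were seeded at 400 cells/well in medium containing 20 nM camptothecin, exposed to pin-transferred compounds, and grown at 37 °C for at least 48 hr. Viability was read as ATP luminescence.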
uPA generation: blocks generation of uPA at the cell surface; cell surface uPA generation assay, qHTS; Potency, µM (titrated, usually from 38.3 µM), inactives show at the highest dose activity change, negative = inhibition, hits mostly inhibitors; hit rate 0.31% among 330,000; AID 540303; active = well fitted inhibition curve with a large enough effect; inconclusive = small, poorly fitted or top-dose-only effect; inactive = no such curve, though single readings can be large or run the other way; tested in mouse RAW 264.7 cells; note: potency is the fitted concentration of half-maximal effect; nearly all actives have a fitted effect of over 55% in size
IL1B secr inh: blocks inflammasome-driven IL-1 beta release; THP-1 LPS/ATP IL-1B secretion, AlphaLISA, 16 h; hits give low values; activity change, % at 57.5 µM; hit rate 4.7% among 360,000; AID 743279; in the data active = activity change below about -50%; inconclusive = mostly about -30% to -49%
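THP-1 cells pretreated 1 hr with compounds (up to 57.5 uM final), then stimulated with LPS (250 ng/mL final) plus ATP (1.25 mM final); secreted IL-1B measured by AlphaLISA after 16 hr, decreased signal indicating inhibition.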
* = called active by the depositor; i = inactive; ? = inconclusive; · = no result given; [ ] = dose if it differs, or a comment. Most compounds without a hit are left out; they make up all but 19% or so of the library. Unless noted, calls come from the whole dose curve; as a rule, active = well fitted curve in the direction sought with a large enough effect; inconclusive = small, poorly fitted or top-dose-only effect, or another doubt; inactive = no such curve, though single readings can be large; an effect the other way counts as inactive or inconclusive. Unless noted, % is set by controls: 0 for no effect and ±100 for the full control effect.

SMILES	TDP1 cell noCPT	HT1080-NT tox	HT1080 IDH1KD tx	TDP1 cell CPT	uPA generation	IL1B secr inh
O=C(NCC(=O)N1CC=C(c2ccccc2)CC1)c1ccccc1Br	20.6µM*	-13.3%	-12.8%	?	-3.4%	i
CCCn1cc(S(=O)(=O)c2ccc(C)cc2)c(=O)c2cc(OC)ccc21	1.7%	0.4%	-3.7%	-18.9%	2.3%	-14.2
COc1cccc(NC(=O)c2sc3nc(C)c(C(=O)Nc4ccc(C)cc4C)c(-c4ccccc4Cl)c3c2N)c1	?	·	·	-23.7%	·	·
COc1ccc(/C=C\C(=O)NCC(=O)N/N=C/c2cccc(OC)c2O)cc1	2.59µM*	-16.9%	0.2%	5.8µM*	-11.3%	67.5
Cc1cc2ncn(-c3ncnc4scc(-c5ccccc5)c34)c2cc1C	18.4µM*	-7.3%	-0.5%	?	5.6%	-6.3
Cc1ccc2cccc(OCc3cccc([N+](=O)[O-])c3)c2n1	-9.0%	0.1%	-0.1%	9.6%	1.3%	-50.8*
COc1ccc(C(C)NC(=O)c2ccccc2Cl)cc1OC (centres undefined)	-22.7%	-3.8%	5.9%	-13.2%	-1.3%	-5.8
Cc1cc(-c2ccc(C)c(S(=O)(=O)NCCc3ccco3)c2)on1	?	-16.6%	-9.3%	-28.2%	17.4%	-10.2
CN(Cc1ccccc1OCCO)CC1CCCN(CCc2ccc(Cl)cc2)C1 (centres undefined)	?	?	?	?	-7.9%	-61.4*
CCCn1c(CCC(=O)Nc2cccc(CC)c2)nc2cccnc21	?	·	·	16.4µM*	·	·
Cc1ccc(S(=O)(=O)N2CCOC2CNC(=O)C(=O)NCc2ccncc2)cc1 (centres undefined)	-12.9%	?	-1.6%	-11.2%	1.4%	7.9
NS(=O)(=O)c1ccc(S(=O)(=O)N2CCCC(c3ccccc3)C2)cc1 (centres undefined)	23.1µM*	-18.1%	-16.0%	?	·	3.0
CCOc1ccc(CCN2C(=O)C(=O)N([C@@H](Cc3ccccc3)CN3CCC[C@H]3CN3C(=O)C(=O)NC[C@@H]3Cc3ccccc3)C[C@@H]2Cc2ccc(O)cc2)cc1	?	?	?	?	·	-64.1*
O=C(/C=C/c1ccc([N+](=O)[O-])s1)N1CCCCC1	11.6µM*	?	23.1µM*	?	-14.0%	-90.1*
COc1ccc(S(=O)(=O)Nc2ccc3oc4c(c3c2)CCCC4)cc1	20.6µM*	·	·	?	·	·
COCCNC(=O)CNC(=O)c1nn(-c2ccc(OC)c(Cl)c2)c(=O)c2ccccc12	-13.8%	-4.9%	5.1%	?	2.0%	-21.5
C=CCc1c(C)nc(C)nc1N/N=C/c1ccccc1	?	-0.5%	6.3%	?	5.8%	25.4
COc1ccc2[nH]c(=O)c(CN(Cc3nnnn3Cc3ccccc3)CC3CCCO3)cc2c1 (centres undefined)	?	-19.8%	3.6%[9.24 µM]	11.6µM*	-4.6%	?
CCOC(=O)c1cc(C)n(CC2CCC(C(=O)Nc3cccc(C(C)=O)c3)CC2)c1C (centres undefined)	25.9µM*	·	·	23.1µM*	·	·
Cc1ccccc1NC(=O)c1nc(S(C)(=O)=O)ncc1Cl	2.31µM*	14.6µM*	14.6µM*	2.31µM*	?	-98.5*
Cc1ccc(NC(=S)NNC(=O)c2cn(C)nc2C)cc1	-1.3%	2.6%	9.7%	-14.5%	-3.2%	-11.9
CCCN(C(=O)COC(=O)CNC(=O)c1ccc2ccccc2c1)c1c(N)n(Cc2ccccc2)c(=O)[nH]c1=O	-7.2%	4.3%	8.4%	19.8%	-4.2%	35.8
COc1ccc(C2CC(c3ccccc3)=NN2C(=O)CCC(=O)O)cc1 (centres undefined)	-18.0%	18.4%	9.9%	7.6%	-1.4%	-3.7
Cc1c(C(=O)N(Cc2ccccc2)C2CCS(=O)(=O)C2)oc2ccccc12 (centres undefined)	20.6µM*	-0.2%	-9.7%	?	3.1%	-26.6
CCc1cccc(CC)c1NC(=O)COC(=O)c1ccccc1-c1nc2ccccc2s1	16.4µM*	-10.0%	-17.1%	20.6µM*	-3.4%	-13.6
SMILES	TDP1 cell noCPT	HT1080-NT tox	HT1080 IDH1KD tx	TDP1 cell CPT	uPA generation	IL1B secr inh
COc1ccc2cc3c(N)c(C(=O)N4CCCC4)sc3nc2c1	20.6µM*	5.6%	-0.3%[9.24 µM]	?	-11.0%	-68.7*
Cc1cc(C)nc(NCc2ccc(Cl)cc2)n1	-18.7%	-15.7%	-0.8%	-1.0%	0.7%	-6.8
COc1cc(C(=O)N2CCN(c3cccc(C(F)(F)F)c3)CC2)ccc1OCC(=O)N1CCOCC1	20.6µM*	-1.6%	-9.4%	23.1µM*	-7.4%	-10.3
NC(Cc1ccc(Cl)cc1)c1csc(Nc2ccc(S(N)(=O)=O)cc2)n1 (centres undefined)	9.2µM*	?	?	14.6µM*	·	?
O=C(c1ccc(-c2cccc(Cl)c2)o1)N1CCN(c2ccc([N+](=O)[O-])cc2)CC1	20.6µM*	-0.1%	2.1%	?	-4.1%	18.1
O=C(Nc1nc(-c2cc3ccccc3oc2=O)cs1)c1ccc(Br)o1	-24.6%	4.6%	-0.9%	-15.5%	-11.4%	0.2
CCOC(=O)c1c(NC(=O)c2cc(-c3ccc(O)cc3)on2)sc(C(C)=O)c1C	5.8µM*	22.4%	5.1%	4.61µM*	-2.0%	-2.1
Cc1cc(N/N=C/c2cccc(F)c2)nc(NCc2ccccc2)n1	13µM*	20.6µM*	16.4µM*	?	-4.5%	-71.6*
CN(C)S(=O)(=O)c1ccc2c(c1)Cc1cc(S(=O)(=O)N(C)C)ccc1-2	-9.3%	?	0.9%	16.1%	-0.5%	-1.6
Cc1ccccc1NC(=O)CCc1c(C)nc2c(c1C)c(=O)n(C)c(=O)n2C	?	·	·	3.5%	·	·
Cn1c(SCC(=O)N2CCN(S(=O)(=O)c3ccccc3)CC2)nc2ccccc21	?	-1.6%	-2.1%	-8.2%	·	23.7
CCCNC(=O)CN(C)CC(=O)Nc1ccccc1C#N	2.1%	-2.4%	3.2%	26.5%	-0.3%	19.3
CCc1ccc(NC(=O)CNC(=O)[C@@H]2Cc3ccccc3CN2C(=O)OC(C)(C)C)cc1	?	0.7%	0.0%	?	19.5%	6.5
CN(C)C(=S)Nc1cccc(C(F)(F)F)c1	?	-2.4%	-3.7%	25.9µM*	8.0%	-12.5
Cc1ccn2c(=O)nc(SCC(=O)Nc3ccc4c(c3)OCCO4)nc2c1	?	-8.7%	-15.2%	?	-15.1%	-9.0
COc1ccc([C@H]2CC(=O)C[C@@H](CCn3cc(C(C)C)nn3)O2)cc1	0.1%	17.7%	4.8%	-8.5%	·	13.8
Cc1cccn2c(=O)c3cc(C(=O)NCCCN4CCCC4=O)n(C)c3nc12	?	-2.5%	4.8%[9.24 µM]	-21.3%	-6.9%	-76.9*
CCOc1cc(S(=O)(=O)n2cc(-c3ccc(F)cc3)c(N)n2)cc(OCC)c1OCC	13µM*	-17.8%	-10.0%	?	-0.8%	-6.5
